Assay results taken from PubChem BioAssay (NCI).
The panel holds about 79,000 compounds, 15% with a hit somewhere; the sample as a whole holds those more often. A number with no mark means an inactive call. The source made the active and inactive calls. Cut-off read from the data, not from the text of the source: active = growth inhibition above about 70%; inactive = the rest.

How the values were obtained:
[1] = NCI Yeast Anticancer Drug Screen. Data for the rad50 strain (AID 155);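 note: 0% = growth of vehicle-only cultures of the same strain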; conditions: S. cerevisiae rad50 strain growth inhibition; at 50.0 µM; hits give high values
How it was run: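 Yeast carrying a defined DNA repair defect were exposed to test compounds, and growth was compared with vehicle-treated controls to give percent inhibition.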

[2] = NCI Yeast Anticancer Drug Screen. Data for the mec2-1 strain (AID 157); conditions: S. cerevisiae mec2-1 strain, at 50.0 µM, hits give high values
How it was run: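 Mutant yeast (mec2-1) grown with compound; growth inhibition relative to vehicle control reported.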

[3] = NCI Yeast Anticancer Drug Screen. Data for the sgs1 mgt1 strain (AID 161);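 note: 0% = growth of cultures given vehicle only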; conditions: S. cerevisiae sgs1 mgt1 strain, at 50.0 µM, hits give high values
How it was run: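 Percent growth inhibition was derived by comparing compound-exposed mutant yeast with vehicle-exposed cultures. The strain carries alterations in DNA damage repair.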

[4] = NCI Yeast Anticancer Drug Screen. Data for the cln2 rad14 strain (AID 165);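 note: 0% = growth equal to vehicle treated cultures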; conditions: S. cerevisiae cln2 rad14 strain, at 50.0 µM, hits give high values
How it was run: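 Readout is yeast growth inhibition versus vehicle-treated controls, using a strain with cln2 and rad14 alterations exposed to compound.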

[5] = NCI Yeast Anticancer Drug Screen. Data for the bub3 strain (AID 167); conditions: S. cerevisiae bub3 mutant strain, at 50.0 µM, hits give high values
How it was run: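 Compounds were applied to a genetically altered yeast strain carrying a cell-cycle control defect. Growth inhibition was scored against vehicle-treated controls.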

[6] = NCI Yeast Anticancer Drug Screen. Data for the mlh1 rad18 strain (AID 175); conditions: S. cerevisiae mlh1 rad18 strain growth inhibition; at 50.0 µM; hits give high values
How it was run: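 Genetically defined yeast (DNA repair-deficient) exposed to compounds; growth inhibition determined relative to vehicle.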

Row | SMILES | growth inhibition [1] | growth inhibition [2] | growth inhibition [3] | growth inhibition [4] | growth inhibition [5] | growth inhibition [6]
1 | CC(C)(O)C(O)(c1ccccc1)c1ccccc1 | 2.65% | 2.75% | 16.7% | 6.5% | 5.95% | 12.8%
2 | C=C1CC(C)(Cn2c(N)nc3nc[nH]c3c2=O)OC1=O (stereo unspecified) | 11.7% | 5.95% | 11.1% | 12.9% | 14.1% | 4.8%
3 | O=C(NC(CCS(=O)(=O)n1ccnc1)C(=O)OCc1ccccc1)OCc1ccccc1 (stereo unspecified) | 12.7% | -4.95% | -18.2% | 11.2% | -4.7% | 1.6%
4 | CCc1c(CNc2ccc(Cl)c(Cl)c2)ccc2nc(N)nc(N)c12 | 90.7% (active) | 92.2% (active) | 91.9% (active) | 90% (active) | 90.5% (active) | 89.7% (active)
5 | CC(C)=C1C(=O)C[C@]2(C)C[C@H]3O[C@]3(C)CC[C@@H]3O[C@@]3(C)CC[C@@H]12 | 0.3% | -8.05% | 12.6% | 14.1% | -1.65% | -66.5%
6 | C=C1c2cc3c(cc2CC12Cc1cc4c(cc1C2=O)CCC4)CCC3 (stereo unspecified) | 20.2% | 22% | 11.3% | 24.1% | 46.8% | 16%
7 | CCOC(=O)c1c(C)c2c(n1C)CCC(CCC(C)=O)C2=O (stereo unspecified) | 5.6% | 5.5% | -0.4% | 14.3% | 6.7% | 3.15%
8 | O=C(Nc1cccc([N+](=O)[O-])c1)C1C(=O)N(c2cccc([N+](=O)[O-])c2)C(=O)/C1=N/O (stereo unspecified) | -16.8% | -7.4% | -24.8% | -50.4% | 0.1% | -3.5%
9 | CC1=C2C(C)CC3OC(=O)C(C)C3C(O)C2CC1=O (stereo unspecified) | 5.8% | -7.5% | 1.2% | -40.8% | -8% | -5.75%
10 | CNC(=O)NC1C(O)COC(OC)C1O (stereo unspecified) | -2.65% | 3.4% | -0.6% | -37.1% | -4.15% | 0.25%
11 | O=C(C[n+]1cc(Br)cc(Br)c1)c1ccc(Br)cc1 | -16.9% | -0.15% | -0.05% | -0.9% | -4.95% | 37.9%
12 | O=c1oc2c(CN3CCOCC3)c(O)ccc2c2c1CCCC2 | 24.8% | 21.5% | 22.8% | 29.9% | 43.6% | 31.9%
13 | C[N+](C)(C)CCCOC1=Nc2ccccc2O/C1=C/c1ccccc1 | -52.2% | 2.1% | -6.3% | -27.4% | -4.1% | 18.5%
14 | CC1(C)Cc2cccc(OC(=O)NO)c2O1 | -0.65% | 24.4% | 0.45% | -37.8% | -3.1% | 9%
15 | CS(=O)(=O)OCC(=O)NCCCCNC(=O)COS(C)(=O)=O | -12.4% | 2.7% | 4.55% | -29.5% | 7.45% | 10.3%
16 | N#C/C(=C\c1cccc(Br)c1)c1nc2ccccc2c(=O)[nH]1 | 5.75% | 4.4% | 0.2% | 1.55% | -14.4% | -35.4%
17 | COC1=C(NCC(C)C)C(=O)C(OC)=C(NCC(C)C)C1=O | -3.05% | 8.75% | 1.7% | -57.7% | 3.25% | -12.1%
18 | COc1ccc(N(C(=O)Nc2ccc(Cl)c(Cl)c2)c2ccccc2)cc1 | -32.1% | -28.4% | -19.2% | -1.45% | 14.3% | -10.4%
19 | O=C(O)C1=C(O)CCN=C1 | -24.1% | 2.7% | 11% | -10.8% | -3.95% | 27.1%
20 | O=C1OC2C(O)C(N(O)c3ccccc3)OC2[C@@H]1O (stereo partly specified) | 1.85% | 17.5% | 21.9% | 9.2% | 21.8% | 15.1%
21 | CCC(=O)Oc1ccc[nH]c1=O | 1.8% | 21.2% | 4.95% | 24.6% | 9.95% | 14.2%
22 | Cc1cc(C)nc(NS(=O)(=O)c2ccc(Nc3c4ccccc4nc4c(C(=O)Nc5ccc(S(=O)(=O)Nc6cc(C)on6)cc5)cccc34)cc2)n1 | 28.8% | 17.6% | 32.2% | 31.7% | 11.4% | 38.9%
23 | Clc1ccc(CSc2cnnc(SCc3ccc(Cl)cc3Cl)c2SCc2ccc(Cl)cc2Cl)c(Cl)c1 | 5.9% | 5.9% | 8.05% | 2.25% | -5.15% | -6.6%

Row | SMILES | growth inhibition [1] | growth inhibition [2] | growth inhibition [3] | growth inhibition [4] | growth inhibition [5] | growth inhibition [6]
24 | O=C1N(O)C2(C=CCCC2)/C(=N/O)C12CCCCC2 (stereo unspecified) | -8.5% | -2.3% | -0.9% | 11.4% | 11.4% | 12.1%
25 | CC(=O)n1c2ccccc2c2nc3ccccc3nc21 | 0.3% | 10.4% | 11.9% | -30.9% | -19.6% | -14.1%
26 | CSC(=S)/C(=C/Nc1ccccn1)c1ccccc1 | 39.5% | 14.5% | -8.6% | 15.2% | 37.8% | 14.9%
27 | O=C(OCC1CCCO1)c1ccc(Cl)cc1 (stereo unspecified) | 13.7% | -4.4% | 24.9% | 34.1% | 8% | 7.2%
28 | CCOC(=O)Nc1ccc(F)c(C(F)(F)F)c1 | -8.05% | 4.45% | 8.6% | -52.3% | 11.6% | -4.25%
29 | Cc1ccc(S(=O)(=O)CN2CCC(=O)c3ccccc32)cc1 | 20.4% | 12.6% | -6.4% | 11.4% | 15.4% | 0.25%
30 | COc1ccc(-c2c(C(=O)O)cc(O)c3c(OC)c(OC)c(OC)cc23)cc1OC | -2.8% | 4% | -17.6% | -9.2% | 2.7% | 32.5%
31 | COc1ccc(Cc2ccc3[nH]c(=O)cc(C)c3c2)cc1S(=O)(=O)O | 33.8% | -17.6% | -15.5% | 41.7% | -17.7% | 8.95%
32 | O=C(Cc1cccc2ccccc12)NO | 18.3% | 5.05% | 6.7% | -32.3% | -28.4% | 11.6%
33 | CC(C)(CO)N1CCN(C(=S)Nc2ccccc2)CC1 | 17.9% | -2.6% | -0.3% | -1.9% | -10.8% | 17.8%
34 | C=C1C(=O)[C@@]23CC[C@@H]4[C@@]5(C)CCC[C@@]4(OC5=O)[C@@]2(C)CC[C@@H]1C3 | 92.1% (active) | 93.7% (active) | 93.8% (active) | 89.3% (active) | 93.3% (active) | 92.3% (active)
35 | CC(C)c1ccc(NC(=S)NCCO)cc1 | -7.95% | -4% | -21.7% | -9.65% | -4.1% | -10.9%
36 | CC1=C(CO)C(=O)O[C@@H]([C@@H](C)[C@H]2CC[C@H]3[C@@H]4C[C@@H](O)[C@@]5(O)CC=CC(=O)[C@]5(C)[C@H]4CC[C@]23C)C1 | -6.5% | -7.15% | -17.7% | -9.55% | -36.2% | -77.1%
37 | Nc1ncnc2c1ncn2C1OC(C(O)CO)C(O)C1N (stereo unspecified) | -15.7% | -0.3% | -13.7% | -14.8% | 0.55% | -23.6%
38 | CC(=O)Oc1cccn(C)c1=O | 18.6% | 19.1% | -6.35% | 24.6% | 32.5% | 21.1%
39 | COc1cccc(/C=C(\C#N)C(=O)c2ccccc2)c1 | 4.4% | 19.6% | 11.2% | 19.6% | 13.9% | 19%
40 | N#CC(c1ccc(O)cc1)N1CCN(C(C#N)c2ccc(O)cc2)CC1 (stereo unspecified) | -1.5% | 1% | -33.2% | -26.8% | -25.2% | -43.4%
41 | NC(=O)/C=C/C(N)=O | 13.6% | -9.45% | -16.7% | -13.5% | -5.05% | 2.7%
42 | Cn1cccc1/C=N/N=C(/N)NO | 22.9% | -9.85% | -13.7% | -4.5% | -18.5% | -0.4%
43 | COC1=CC(=O)C(C2CC(=O)c3c(O)cc(O)cc3O2)=CC1=O (stereo unspecified) | -4.2% | 0.85% | 11.2% | 7.95% | -20.8% | -63.9%
44 | O=C1O/C(=C/c2ccc(O)cc2)c2ccccc21 | 0.9% | -26.9% | -4.1% | -15.1% | 6.9% | -11.4%
45 | Cc1cccc(Cl)c1OCC(=O)O | -1.25% | -8.55% | -1.95% | -35.8% | -20.8% | -13.2%
46 | O=C(O)C1=C(C(=O)O)C2CCC1C2 | -25.1% | -33.5% | -23.2% | 2.65% | -11.8% | -14.4%
